Test results from PubChem BioAssay (Tox21).
Results filed as inconclusive are left out. Activity calls are given as the source filed them. Unless noted, calls follow the shape of the full dose curve.

Key:
[1] = Nuclear factor erythroid 2-related factor 2/antioxidant responsive element (Nrf2/ARE) small molecule agonists: qHTS cell viability counter screen in human keratinocytes (AID 1919968; active = well fitted curve in the direction sought with a large enough effect in the repeat runs; an effect the other way counts as inactive or inconclusive; also: nearly all actives have a fitted effect of over 55% in size; also: potency is read from the fitted curve at half-maximal effect)
Summary of the method: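 Stably transfected HaCaT (KeratinoSens), 1,500/well. Test agents in DMSO were applied for 23 h, 37 C/5% CO2. CellTiter-Fluor was incubated 1 h before the fluorescence read.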

[2] = Nuclear factor erythroid 2-related factor 2/antioxidant responsive element (Nrf2/ARE) small molecule agonists: luciferase reporter gene qHTS assay in human keratinocytes (AID 1919969); also: nearly all actives have a fitted effect of over 35% in size; also: potency is read from the fitted curve at half-maximal effect
[3] = molecular target: Gonadotropin-releasing hormone receptor (Homo sapiens) (UniProt P30968); assay: Human gonadotropin-releasing hormone receptor (GnRHR) small molecule agonists, calcium flux assay in GnRHR-HEK293 cells (AID 1920063); also: nearly all actives have a fitted effect of over 35% in size
Summary of the method: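 Stable human GnRHR HEK293 line. 18 h plating, then calcium dye for 1 h at 37 C. Agonist-mode compound addition from DMSO stocks; fluorescence monitored 3 min.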

[4] = molecular target: KiSS-1 receptor (Homo sapiens) (UniProt Q969F8); assay: Human kisspeptin (KISS1R) small molecule agonists, calcium flux assay in KISS1R-HEK293 cells (AID 1920064; active = well fitted curve in the direction sought with a large enough effect in the repeat runs; an effect the other way counts as inactive or inconclusive)
Summary of the method: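 After overnight (18 h) culture at 37 C/5% CO2, human KISS1R-HEK293 cells received calcium dye for 1 h, then test compound; emission at 540 nm (excitation 480 nm) was tracked for 3 min.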

[5] = G protein-coupled receptor (GPCR) small molecule agonists, calcium flux assay: HEK293 wild type cell line counter screen (AID 1920065)
Summary of the method: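 Following 18 h incubation at 37 C/5% CO2, plates got calcium dye for 1 h; compounds, ATP or DMSO were then pinned in and fluorescence followed kinetically (480/540 nm).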

[6] = p53 small molecule agonists, cell-based qHTS assay with human liver microsomes (AID 1963577);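 also: p53 response element beta-lactamase reporter cells with liver microsomes plus NADPH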
Summary of the method: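 HLM-supplemented p53RE-bla reporter assay: 16 h compound exposure at 37 C, microsomes and NADPH each 0.5 mg/mL final, read by fluorescence intensity.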

[7] = p53 small molecule agonists, cell-based qHTS assay with rat liver microsomes (AID 1963578)
Summary of the method: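 Quantitative HTS of the Tox21 10K library: p53RE-bla cells, rat liver microsomes plus NADPH at 0.5 mg/mL final each, 16 h at 37 C, beta-lactamase fluorescence detection.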

[8] = p53 small molecule agonists, cell-based qHTS assay with human liver microsomes: qHTS cell viability counter screen (AID 1963579); also: nearly all actives have a fitted effect of over 45% in size
Summary of the method: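 Viability of p53RE-bla cells is measured as CellTiter-Glo luminescence following a 16 h, 37 C incubation with compound, liver microsomes from human donors and NADPH.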

[9] = p53 small molecule agonists, cell-based qHTS assay with rat liver microsomes: qHTS cell viability counter screen (AID 1963580); also: nearly all actives have a fitted effect of over 45% in size
Summary of the method: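 Luminescent ATP readout (CellTiter-Glo, 30 min at room temperature) reports viability of p53RE-bla HCT-116 cells after 16 h at 37 C with test compounds under metabolic activation by rat liver microsomes and NADPH at 0.5 mg/mL final each.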

[10] = molecular target: Beta-2 adrenergic receptor (Homo sapiens) (UniProt P07550); assay: Adrenergic beta2 receptor (ADRB2) small molecule antagonists, cell-based qHTS assay (AID 1963592); also: series mostly up to about 92 µM; nearly all actives have a fitted effect of over 50% in size
Summary of the method: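 Assay format: CHO-ADRB2 cells, 18-20hr seeding at 37C/5% CO2, then compound plus 1nM isoproterenol agonist mix for 0.5hr RT. Homogeneous time-resolved fluorescence cAMP detection after 1hr, expressed as 665/615 nm ratio.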

[11] = molecular target: Beta-2 adrenergic receptor (Homo sapiens) (UniProt P07550); assay: Adrenergic beta2 receptor (ADRB2) small molecule agonists, cell-based qHTS assay (AID 1963593);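 also: CHO cells stably overexpressing human ADRB2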
Summary of the method: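 CHO cells stably over-expressing ADRB2 were plated overnight at 37C, then dosed with compounds plus a stimulation mix containing 100uM IBMX and 25uM Ro-20-1724 for 0.5hr at room temperature. cAMP was measured by HTRF competition, 1hr.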

[12] = molecular target: D(2) dopamine receptor (Homo sapiens) (UniProt P14416); assay: Dopamine D2 receptor (DRD2) small molecule agonists, cell-based qHTS assay (AID 1963594); also: nearly all actives have a fitted effect of over 35% in size
Summary of the method: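 HEK293 cells stably expressing DRD2 were cultured 24 h at 37 C, then given Ro20-1724 (0.1 mM final) and compounds for 10 min at room temperature. NKH477 (200nM) was then added for 30 min. cAMP was read by HTRF.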

[13] = molecular target: D(2) dopamine receptor (Homo sapiens) (UniProt P14416); assay: Dopamine D2 receptor (DRD2) small molecule antagonists, cell-based qHTS assay (AID 1963595; active = well fitted inhibition curve with a large enough effect in the signal ratio in the repeat runs, with a control signal flat; the % refers to the signal ratio)
Summary of the method: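 DRD2-HEK293; 0.1 mM Ro20-1724; cpd 10 min RT; NKH477 200 nM + quinpirole 12 nM, 30 min RT; HTRF cAMP (cAMP-d2/anti-cAMP cryptate), 665/620 nm ratio after 1 h.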

[14] = p53 small molecule agonists, cell-based qHTS assay (AID 1963582; active = well fitted activation curve with a large enough effect in the signal ratio in the repeat runs, not every such curve was filed as active; the % refers to the signal ratio)
Summary of the method: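 Measured: fluorescence from cleaved LiveBLAzer substrate. System: p53RE-bla cells, 16 h compound treatment at 37 C, 2 h substrate step at room temperature.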

[15] = molecular target: 5-hydroxytryptamine receptor 2A (Homo sapiens) (UniProt P28223); assay: 5-hydroxytryptamine receptor 2A (HTR2A) small molecule antagonists, cell-based qHTS assay (AID 1963586); also: nearly all actives have a fitted effect of over 45% in size
Summary of the method: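 CHO cells stably expressing human HTR2A were plated for 18 h at 37 C, then loaded with calcium dye for 1 h. Compounds were preincubated 5 min at room temperature before DOI (4 nM solution) was added. Kinetic fluorescence was read for 3 min.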

[16] = molecular target: 5-hydroxytryptamine receptor 2A (Homo sapiens) (UniProt P28223); assay: 5-hydroxytryptamine receptor 2A (HTR2A) small molecule agonists, cell-based qHTS assay (AID 1963587); also: nearly all actives have a fitted effect of over 30% in size
Summary of the method: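 HTR2A-CHO cells, plated 18 h at 37 C/5% CO2, dye-loaded 1 h at 37 C; compounds in DMSO added by pin tool (agonist mode). Intracellular calcium flux read as kinetic fluorescence on FDSS over 2 min at 1 s intervals.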

[17] = molecular target: Muscarinic acetylcholine receptor M1 (Homo sapiens) (UniProt P11229); assay: Cholinergic receptor muscarinic 1 (CHRM1) small molecule antagonists, cell-based qHTS assay (AID 1963588); also: nearly all actives have a fitted effect of over 40% in size
Summary of the method: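 Compounds were tested at 15 concentrations in three independent runs. Dye-loaded CHRM1-CHO cells were exposed 5 min at room temperature before stimulation by acetylcholine added at 50nM. Intracellular calcium was read kinetically on FDSS for 3 min.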

[18] = molecular target: Muscarinic acetylcholine receptor M1 (Homo sapiens) (UniProt P11229); assay: Cholinergic receptor muscarinic 1 (CHRM1) small molecule agonists, cell-based qHTS assay (AID 1963589); also: nearly all actives have a fitted effect of over 35% in size
Summary of the method: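 Kinetic fluorescence (1 s intervals) of calcium-sensitive dye in human M1 CHO cells after compound addition; cells pre-incubated 18 h at 37 C/5% CO2 and dye-loaded 1 h.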

[19] = cAMP Responsive Elements (CRE) small molecule agonists, cell-based qHTS assay (AID 1963590)
Summary of the method: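 Test agents in DMSO were incubated 3 h at 37 C/5% CO2 with CRE-bla HEK 293T cells seeded 18 h earlier; LiveBLAzer B/G FRET substrate was added and read after 2 h at room temperature.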

[20] = cAMP Responsive Elements (CRE) small molecule antagonists, cell-based qHTS assay (AID 1963591; active = well fitted inhibition curve with a large enough effect in the signal ratio in the repeat runs, not every such curve was filed as active; the % refers to the signal ratio)
Summary of the method: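 Reporter line CRE-bla HEK 293T in dialyzed-FBS DMEM; cells preincubated 18 h, treated 3 h with compound plus NKH477 (0.25 uM final); LiveBLAzer FRET, 2 h RT.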

Measured: Potency

Chain of 5-hydroxytryptamine receptor 2A (Homo sapiens) (P28223 whole entry, looked up): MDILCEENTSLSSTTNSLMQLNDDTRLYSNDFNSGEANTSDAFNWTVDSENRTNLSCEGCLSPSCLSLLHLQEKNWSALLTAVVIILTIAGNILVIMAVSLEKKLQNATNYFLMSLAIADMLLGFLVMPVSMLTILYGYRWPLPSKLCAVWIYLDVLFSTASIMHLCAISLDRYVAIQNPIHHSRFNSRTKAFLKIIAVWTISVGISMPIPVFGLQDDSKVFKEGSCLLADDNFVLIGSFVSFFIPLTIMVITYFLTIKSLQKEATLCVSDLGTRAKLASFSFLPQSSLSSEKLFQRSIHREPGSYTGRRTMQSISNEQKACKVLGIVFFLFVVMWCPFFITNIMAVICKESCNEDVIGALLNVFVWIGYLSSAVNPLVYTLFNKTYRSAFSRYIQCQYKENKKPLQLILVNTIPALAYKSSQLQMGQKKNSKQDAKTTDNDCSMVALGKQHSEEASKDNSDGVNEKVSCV
Chain of D(2) dopamine receptor (Homo sapiens) (P14416 whole entry, looked up): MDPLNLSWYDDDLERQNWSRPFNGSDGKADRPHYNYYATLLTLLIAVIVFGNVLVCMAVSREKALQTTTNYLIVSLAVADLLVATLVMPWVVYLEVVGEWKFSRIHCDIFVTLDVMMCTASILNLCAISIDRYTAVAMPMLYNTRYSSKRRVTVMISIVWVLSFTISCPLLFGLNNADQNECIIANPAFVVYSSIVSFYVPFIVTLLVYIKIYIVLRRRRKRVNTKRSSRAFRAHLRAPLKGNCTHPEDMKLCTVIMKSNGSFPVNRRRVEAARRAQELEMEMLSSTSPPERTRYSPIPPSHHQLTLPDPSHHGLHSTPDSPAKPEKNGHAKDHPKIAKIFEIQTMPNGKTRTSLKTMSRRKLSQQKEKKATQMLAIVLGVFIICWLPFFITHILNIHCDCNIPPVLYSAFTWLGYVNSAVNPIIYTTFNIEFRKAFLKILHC
Chain of Gonadotropin-releasing hormone receptor (Homo sapiens) (P30968 whole entry, looked up): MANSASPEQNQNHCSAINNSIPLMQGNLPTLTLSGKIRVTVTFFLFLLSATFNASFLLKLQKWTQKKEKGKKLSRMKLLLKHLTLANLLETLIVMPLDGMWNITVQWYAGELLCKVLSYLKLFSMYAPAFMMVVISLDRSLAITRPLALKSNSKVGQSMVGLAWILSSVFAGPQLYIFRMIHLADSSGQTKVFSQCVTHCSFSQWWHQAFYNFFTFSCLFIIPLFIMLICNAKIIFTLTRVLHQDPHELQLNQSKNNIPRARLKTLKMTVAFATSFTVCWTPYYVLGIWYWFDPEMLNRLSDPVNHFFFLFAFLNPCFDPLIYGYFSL
Chain of Beta-2 adrenergic receptor (Homo sapiens) (P07550 whole entry, looked up): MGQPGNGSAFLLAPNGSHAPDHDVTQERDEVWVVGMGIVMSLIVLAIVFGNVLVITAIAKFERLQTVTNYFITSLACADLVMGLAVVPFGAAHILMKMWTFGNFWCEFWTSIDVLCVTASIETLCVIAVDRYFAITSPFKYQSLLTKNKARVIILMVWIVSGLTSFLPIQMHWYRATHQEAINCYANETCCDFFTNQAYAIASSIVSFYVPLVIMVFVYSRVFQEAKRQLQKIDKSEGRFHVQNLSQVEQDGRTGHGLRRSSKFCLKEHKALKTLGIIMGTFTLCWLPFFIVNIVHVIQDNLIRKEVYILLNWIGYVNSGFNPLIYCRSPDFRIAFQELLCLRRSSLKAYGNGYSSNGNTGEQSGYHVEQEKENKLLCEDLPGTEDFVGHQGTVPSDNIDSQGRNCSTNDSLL
Chain of Muscarinic acetylcholine receptor M1 (Homo sapiens) (P11229 whole entry, looked up): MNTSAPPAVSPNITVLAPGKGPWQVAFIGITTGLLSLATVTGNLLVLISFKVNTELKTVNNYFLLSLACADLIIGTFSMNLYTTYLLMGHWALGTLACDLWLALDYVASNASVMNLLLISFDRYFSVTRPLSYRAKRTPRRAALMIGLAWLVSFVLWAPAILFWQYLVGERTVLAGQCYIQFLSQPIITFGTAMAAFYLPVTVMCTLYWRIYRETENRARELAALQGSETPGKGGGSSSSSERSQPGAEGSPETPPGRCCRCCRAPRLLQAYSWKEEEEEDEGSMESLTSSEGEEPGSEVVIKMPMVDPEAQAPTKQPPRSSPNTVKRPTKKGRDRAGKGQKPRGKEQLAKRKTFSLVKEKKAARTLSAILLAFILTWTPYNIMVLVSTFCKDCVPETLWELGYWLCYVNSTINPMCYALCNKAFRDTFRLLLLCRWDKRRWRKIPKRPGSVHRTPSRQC
Chain of KiSS-1 receptor (Homo sapiens) (Q969F8 whole entry, looked up): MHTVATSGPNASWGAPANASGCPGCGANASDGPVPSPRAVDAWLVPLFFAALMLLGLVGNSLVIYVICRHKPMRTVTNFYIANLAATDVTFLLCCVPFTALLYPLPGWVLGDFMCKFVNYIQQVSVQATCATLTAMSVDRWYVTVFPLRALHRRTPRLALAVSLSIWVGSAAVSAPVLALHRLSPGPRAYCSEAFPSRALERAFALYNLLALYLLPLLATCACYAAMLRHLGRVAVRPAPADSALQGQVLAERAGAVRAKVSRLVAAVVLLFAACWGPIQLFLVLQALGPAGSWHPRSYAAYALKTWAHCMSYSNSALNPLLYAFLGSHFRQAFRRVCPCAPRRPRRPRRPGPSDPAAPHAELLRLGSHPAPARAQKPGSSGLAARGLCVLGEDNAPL

COc1c(C)c2c(c(O)c1C/C=C(\C)CCC(=O)OCCN1CCOCC1)C(=O)OC2
not listed: [14] | [15] | [16] | [17] | [18] | [19] | [20]
inactive: all other assays above

C=CC/C=C/C/C=C/C/C=C/C
not listed: [12] | [13]
inactive: all other assays above

C=CC(=O)OCCOCCOCC
not listed: [11] | [20]
inactive: all other assays above

CCOC(=O)c1ccccc1O
not listed: [12]
inactive: all other assays above

O=C1CCCCCCCCCCCCCC1
inactive: all assays above

CC1(C)Cc2cccc(N)c2O1
not listed: [13]
inactive: all other assays above

CN(C(=O)CCCOc1ccc2[nH]c(=O)ccc2c1)C1CCCCC1
active: [1] 10.6 µM
not listed: [13] | [14] | [15] | [16] | [17] | [18] | [19] | [20]
inactive: all other assays above

CC(=O)OC1CCC(C(C)(C)C)CC1 (stereo unspecified)
not listed: [19]
inactive: all other assays above

O=C(O)c1cc(-c2ccc(F)cc2F)ccc1O
inactive: [1] | [2] | [3] | [4] | [5] | [6] | [7] | [8] | [9] | [10] | [13]

CC(C)(C)NSc1nc2ccccc2s1
active: [2] 24.8 µM
not listed: [11]
inactive: all other assays above

CC1(C)C(=O)N(CO)C(=O)N1CO
not listed: [11]
inactive: all other assays above

CCCCCCCCCCCBr
not listed: [11]
inactive: all other assays above

C/C=C(\C)C(=O)OCCC(C)CCC=C(C)C (stereo unspecified)
not listed: [11]
inactive: all other assays above

O=C(/C=C/c1ccccc1)OC/C=C/c1ccccc1
not listed: [11]
inactive: all other assays above

CN(C(=O)C(Cl)Cl)c1ccc(OC(=O)c2ccco2)cc1
not listed: [11] | [13] | [20]
inactive: all other assays above
